# Screens as filed in PubChem.
# Compounds with a hit are over-represented: about 12% of the library has one in this group of screens.
# SARS PLpro yeast – qHTS of Yeast-based Assay for SARS-CoV PLP; AID 485353, 2010; 330,000 tested, 0.19% active; S. cerevisiae expressing SARS-CoV PLpro, growth rescue; Potency, µM (top dose mostly 32.9 µM), without a hit: at the highest dose activity, positive = growth rescue, most hits filed as activators; calls by dose curve; note: 0% is about no effect; nearly all actives have a fitted effect of over 55% in size
# AmpC detergent – qHTS Inhibitors of AmpC Beta-Lactamase (assay with detergent); 370,000 tested, 0.041% active; AID 485294, 2010; P00811; Potency, µM (highest dose often 114 µM), for inactives: at the highest dose activity change, negative = inhibition, most hits filed as inhibitors; AmpC hydrolysis of nitrocefin, absorbance 480 nm, 0.01% Triton;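 note: 0% = no-compound wells and -100% = no-enzyme wells; nearly all actives have a fitted effect of over 25% in size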
# Target sequence (P00811 whole entry, looked up): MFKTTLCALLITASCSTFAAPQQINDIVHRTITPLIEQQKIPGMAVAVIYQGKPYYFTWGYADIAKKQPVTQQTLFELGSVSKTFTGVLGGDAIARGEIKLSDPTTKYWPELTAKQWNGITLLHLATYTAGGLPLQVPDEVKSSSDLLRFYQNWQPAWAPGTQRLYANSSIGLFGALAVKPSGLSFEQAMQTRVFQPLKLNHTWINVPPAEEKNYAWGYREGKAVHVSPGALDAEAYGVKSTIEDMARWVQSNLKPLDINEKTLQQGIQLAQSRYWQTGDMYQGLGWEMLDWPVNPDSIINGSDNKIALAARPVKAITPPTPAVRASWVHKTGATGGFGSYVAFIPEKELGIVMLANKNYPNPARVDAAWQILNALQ
#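 AmpC (5.3 nM in the dispensed reagent) in 20 mM phosphate pH 7.0 with 0.01% (detergent screen) or 0.0001% Triton X-100 was preincubated with compounds for 15 min at room temperature. Nitrocefin was then added from an 800 uM solution, and hydrolysis was followed at 480 nm.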
# Pf growth 96h – Primary qHTS for delayed death inhibitors of the malarial parasite plastid, 96 hour incubation | P. falciparum luciferase reporter growth, 96 h | Potency, µM (top dose mostly 28.7 µM), for inactives: at the top dose activity change, negative = inhibition, most hits filed as inhibitors | AID 504834, 2011 | 320,000 tested, 6.9% active; note: % is set by controls: 0 for no effect and ±100 for the full control effect
#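 Erythrocytes infected with luciferase-expressing P. falciparum were dispensed at 2% hematocrit and 0.05% parasitemia (final), then incubated with compounds 96 hours at 37 C in 5% CO2. Luminescence after detection reagent addition reported growth.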
# AmpC inh no detg – qHTS Inhibitors of AmpC Beta-Lactamase (assay without detergent). P00811. AmpC nitrocefin hydrolysis, absorbance 480 nm, 0.0001% Triton. Potency, µM (titrated, usually from 57.1 µM), for inactives: top-dose activity change, negative = inhibition, actives largely listed as inhibitors. 330,000 tested, 0.52% active. AID 485341, 2010;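 note: plate controls were no compound for no effect and no enzyme for full effect; nearly all actives have a fitted effect of over 20% in size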
#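 20 mM phosphate pH 7.0 + 0.01% (detergent screen) or 0.0001% Triton X-100; 5.3 nM AmpC reagent; cpd preinc 15 min RT; nitrocefin (800 uM stock) to start; A480 q20 s × 4 min; Activity was normalised to no-enzyme and no-compound control wells.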
# Sm TGR inh – qHTS Assay for the Inhibitors of Schistosoma Mansoni Peroxiredoxins; purified TGR, DTNB reduction, TNB absorbance 405 nm; AID 485364, 2010; 360,000 tested, 3% active; Potency, µM (series often up to 114 µM), inactives show at the highest dose activity change, negative = inhibition, actives largely listed as inhibitors; note: % is set by controls: 0 for no effect and ±100 for the full control effect; nearly all actives have a fitted effect of over 60% in size
#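 First, TGR (20 nM dispensed) and NADPH were mixed with compound. Second, a 15 min room-temperature incubation followed. Third, further NADPH and then DTNB were added to start the reaction. Finally, TNB absorbance was monitored kinetically.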
# Pf growth 48h – Primary qHTS for delayed death inhibitors of the malarial parasite plastid, 48 hour incubation; P. falciparum luciferase growth in erythrocytes, 48 h; Potency, µM (top dose mostly 28.7 µM), for inactives: at the highest dose activity change, negative = inhibition, actives largely listed as inhibitors; 310,000 tested, 5.9% active; AID 504832, 2011; note: % is set by controls: 0 for no effect and ±100 for the full control effect
#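 Here the parasites carry a stable luciferase gene and grow inside erythrocytes in Albumax-based RPMI medium with compound for one erythrocytic cycle. Activity is scored as loss of luminescent signal.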
# The depositor's hits bear a star; i = inactive; ? = inconclusive; . = not tested or not shown; [ ] = remark or other dose. Unless noted, calls come from the whole dose curve; as a rule, active = well fitted curve in the direction sought with a large enough effect; inconclusive = small, poorly fitted or top-dose-only effect, or another doubt; inactive = no such curve, though single readings can be large; an effect the other way counts as inactive or inconclusive. Potency is the fitted concentration of half-maximal effect.
SMILES,SARS PLpro yeast,AmpC detergent,Pf growth 96h,AmpC inh no detg,Sm TGR inh,Pf growth 48h
Cc1occc1-c1nnc(SCC(=O)N2CCc3ccccc32)o1,3%,-8%,5.2µM*,-14%,25µM*,-16%
O=C(c1coc(=O)c2ccccc12)N1CCN(Cc2ccccc2)CC1,-1%,-1%,?,-1%,-10%,1%
O=C(COC(=O)c1ccncc1)Nc1cccc(Cl)c1,8%,-10%,0%,-33%,4%,-35%
Cc1ccc(C2=N/C(=C\c3ccc(F)cc3)C(=O)N2)cc1,-5%,4%,-23%,-16%,4%,-3%
COc1ccc(NC(=O)c2sc3nc4c(cc3c2N)CN(Cc2ccccc2)CC4)cc1OC,.,12%,.,.,-4%,.
COc1ccccc1CNc1ccc(N2CCCCC2)cc1,-15%,?,?,-29%,10µM*,?
CC(C)Nc1nc(Cl)nc(N(C#N)CN2C(=O)c3ccccc3S2(=O)=O)n1,1%,7%,17%,-39%,20µM*,12%
Cc1ccc(C(=O)CC2(O)C(=O)N(Cc3ccccc3)c3ccc(Br)cc32)cc1 (centres undefined),.,2%,.,.,12%,.
CCc1c(C)c2ccc(O)c(CN3CCCC3)c2oc1=O,1%,1%,12µM*,-24%,-1%,?
COc1cc(/C(C)=N/NC(=O)c2ccc(CSc3nncn3C)cc2)cc(OC)c1OC,0%,0%,13µM*,1%,-5%,-20%
COc1ccc(/C=C2/C(=O)NC(=O)N(c3ccccc3)C2=O)cc1CN1C(=O)c2ccccc2C1=O,1%,-14%,-2%,-23%,?,3%
C=CCNC(=S)NC1CC(C)(C)NC(C)(C)C1,5%,2%,10µM*,3%,9%,10%
CC(/C=N/NC(=O)Cn1cnc2c1c(=O)n(C)c(=O)n2C)=C\c1ccco1,2%,3%,-1%,18%,25µM*,4%
O=C(CNC1=NCCC1)c1ccc2c(c1)OCCO2,-2%,?,?,-2%,3%,6.6µM*
CCOC(=O)c1[nH]c(C)c(CCC(=O)Nc2cccc(SC)c2)c1C,.,-3%,.,.,-1%,.
O=C(O)c1ccccc1C(=O)N1CC=C(c2ccccc2)CC1,-9%,-6%,37%,-7%,35µM*,?
O=C(Nc1ccc(OC(=O)c2cccnc2)cc1)c1cccnc1,?,?,5%,97%,10%,?
O=C(N=Nc1c(O)n(Cc2ccccc2)c2ccccc12)c1ccncc1,-1%,3%,13µM*,28%,6%,12µM*
C=CCNCCCCOc1ccc(Br)cc1C,-10%,?,9.3µM*,0%,-19%,-21%
O=C(CSc1nnc(-c2cccc(S(=O)(=O)N3CCCCC3)c2)o1)NCCC1=CCCCC1,1%,?,?,-11%,-4%,?
C=CCc1cc(Cl)ccc1OCCOCCNCCOC,-6%,-2%,?,20%,6%,-15%
COc1ccc(S(=O)(=O)N(C)c2ccc(C(=O)Nc3ccccc3C(=O)N3CCOCC3)cc2)cc1OC,-4%,-13%,?,90%,-11%,12µM*
O=C(CSc1nnc(-c2cc3ccccc3cc2O)n1Cc1ccco1)N1CCc2ccccc2C1,-12%,?,1.7µM*,-33%,?,.
S=C(Nc1ccccc1)Nc1cccc(Cl)c1Cl,0%,-8%,?,-24%,.,18%
COc1ccc(NC(=O)Cc2ccccc2)cn1,1%,1%,5.2µM*,-16%,-2%,33%
SMILES,SARS PLpro yeast,AmpC detergent,Pf growth 96h,AmpC inh no detg,Sm TGR inh,Pf growth 48h
Cc1ccc(Cn2c(CO)cnc2SCC(=O)Nc2ccc(C)c(Cl)c2)cc1,.,13%,.,.,3%,.
CC(=O)c1cccc(NC(=O)N2CCC(NC(=O)C34CC5CC(CC(C5)C3)C4)CC2)c1,1%,2%,-1%,2%,-8%,?
CCSc1ccccc1C(=O)Nc1ccc(-c2nc3ccccc3s2)c(O)c1,.,9%,.,.,?,.
CCN(CC)c1ccc(N=Cc2ccccc2[N+](=O)[O-])cc1,14%,?,-104%,-23%,?,2.3µM*
CCc1cccc(C)c1NC(=O)c1cc(S(=O)(=O)N(C)Cc2ccccc2)ccc1F,.,-5%,.,.,-6%,.
O=C(O)c1cc(Nc2cc(Cl)c3nonc3c2[N+](=O)[O-])ccc1O,3%,-9%,15%,-21%,0.1µM*,18%
O=C(CSCCN1C(=O)c2ccccc2C1=O)Nc1ccc2ccccc2c1,-17%,1%,42%,-12%,3%,?
C=CCn1c(SCC(=O)c2[nH]c(C)c(C(=O)OC)c2C)nc2scc(-c3ccc(OC)c(OC)c3)c2c1=O,12%,?,2.9µM*,-15%,1%,?
CC(=O)c1cccc(NC(=O)c2c(N3CCCC3=O)c3cc(F)ccc3n2C)c1,.,24%,.,.,1%,.
COCCCn1c(SCC(=O)N2CCCC(C)C2)nnc1-c1ccco1 (centres undefined),4%,1%,0.59µM*,-5%,?,-5%
O=C(Nc1ccccc1N1CCN(c2ccccc2)CC1)C1CCCCC1,2%,-10%,?,-35%,-19%,4%
COc1ccc(C(=O)c2c[nH]c(C(=O)NCCCn3ccnc3)c2)cc1,1%,?,?,-43%,-5%,?
O=S(=O)(c1ccc(F)cc1)N1CCCN(c2nccc(C(F)(F)F)n2)CC1,-2%,7%,-10%,84%,6%,-13%
Cc1ccc(C2CC(c3cccc(Cl)c3)n3nc(N)nc3N2)cc1 (centres undefined),0%,?,-26%,6.3µM*,5%,12%
Cc1ccc(-c2nnc(Nc3ccc(C(=O)N(C)C)cc3)c3ccccc23)cc1S(=O)(=O)NCC1CCCO1 (centres undefined),-8%,-8%,?,184%,-13%,2.3µM*
COc1cc(/C=C/C(=O)OCC(=O)NC2CCS(=O)(=O)C2)ccc1O (centres undefined),9%,?,0%,-11%,-11%,-7%
